Screening results from PubChem BioAssay.
GLP1R ag: GLP-1 receptor (human) agonism; P43220; HEK293 GLP-1R CRE-luciferase, luminescence, 4-6 h; cells express a hypersensitive GLP-1R form; Potency, µM (titrated, usually from 45.6 µM), most hits filed as activators; 380,000 tested, 0.007% active
Target sequence (P43220 whole entry, looked up): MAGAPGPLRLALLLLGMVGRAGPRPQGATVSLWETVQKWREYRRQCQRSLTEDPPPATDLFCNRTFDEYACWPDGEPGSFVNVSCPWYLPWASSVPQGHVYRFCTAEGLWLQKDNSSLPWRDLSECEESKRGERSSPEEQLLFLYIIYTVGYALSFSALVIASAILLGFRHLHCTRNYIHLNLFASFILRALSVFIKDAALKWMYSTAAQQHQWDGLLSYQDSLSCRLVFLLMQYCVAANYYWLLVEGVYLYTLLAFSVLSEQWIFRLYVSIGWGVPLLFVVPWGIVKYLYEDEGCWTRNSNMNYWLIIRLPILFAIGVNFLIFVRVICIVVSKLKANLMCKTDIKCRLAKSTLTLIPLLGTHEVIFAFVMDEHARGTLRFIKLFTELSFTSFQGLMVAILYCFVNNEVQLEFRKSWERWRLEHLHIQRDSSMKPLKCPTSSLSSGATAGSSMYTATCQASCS
ATXN viability: reduces viability in counter-screen for ATXN expression inhibitors; S2 cells (HEK-293 line with an ATXN2-luciferase reporter) viability, CellTiter-Fluor protease fluorescence, 24 h; Potency, µM (highest dose often 56.7 µM), usual class: cytotoxic; 400,000 tested, 0.49% active; AID 651635; also: nearly all actives have a fitted effect of over 40% in size
HepG2 tox: counter-screen for TGF-b inhibitors: cytotoxicity in HepG2 cells; 410,000 tested, 0.76% active; Potency, µM (series often up to 46.1 µM), usual class: cytotoxic; HepG2 CAGA-GFP viability, ATP luminescence, 18 h
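CellTiter-Glo luminescence gave cytotoxicity after 18 hours at 37 degrees C. The cells were HepG2 CAGA-GFP in 1% FBS DMEM, stimulated with 500 pg/mL TGF-beta after compound addition. %Activity was normalised to no-cell wells (complete cell-killing) and DMSO (no toxicity), and curves were fitted and classified.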
GLP-1R inv ag: acts as inverse agonist at human GLP-1 receptor; P43220; Potency, µM (top dose mostly 38.3 µM), usual class: inhibitors; AID 624417; HEK293 GLP-1R CRE-luciferase, luminescence, 24 h; GLP-1R form is constitutively active; 410,000 tested, 1.6% active; also: nearly all actives have a fitted effect of over 55% in size
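Stable HEK293 clone (constitutively active GLP-1R + cAMP-response luciferase); 200 cells/uL plated, 12 h pre-culture, compound 24 hr, 37 deg C/5% CO2; detection reagent 12 min RT; luminescence.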
TGFb SMAD3 inh: TGF-b pathway inhibition; 410,000 tested, 1.2% active; HepG2 CAGA-GFP TGF-b/SMAD3 reporter, GFP fluorescence, 18 h; TGF-beta stimulated, 500 pg/mL final; Potency, µM (doses to about 46.1 µM), most hits filed as inhibitors; also: nearly all actives have a fitted effect of over 65% in size
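Using HEPG2 CAGA-GFP reporter cells at 1000 cells/well, we pinned test compounds, stimulated with recombinant TGF-beta (500 pg/mL final) and measured total well GFP after 18 h.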
ATXN2 expr inh: ATXN2 expression inhibition; AID 1745845; HEK-293 ATXN2-luciferase reporter, luminescence, 24 h; Potency, µM (top dose mostly 57 µM), actives largely listed as inhibitors; 360,000 tested, 0.72% active; also: nearly all actives have a fitted effect of over 55% in size
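ATXN2-luciferase reporter cells (luciferase flanked by upstream and downstream ATXN2 gene portions) were treated 24 h at 37 °C with compounds at up to 57 uM. SteadyGlo luminescence gave expression; GF-AFC fluorescence gave viability.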
A number is an active result; i = inactive; ? = inconclusive; nt = not tested or not shown; [ ] = another dose, or the depositor's remark. Shown are actives, neighbours in structure and some others; about 3.7% of the full set was active somewhere. Calls follow the shape of the dose curve; as a rule, active = well fitted curve in the direction sought with a large enough effect; inconclusive = small, poorly fitted or top-dose-only effect, or another doubt; inactive = no such curve, though single readings can be large; an effect the other way counts as inactive or inconclusive.

SMILES	GLP1R ag	ATXN viability	HepG2 tox	GLP-1R inv ag	TGFb SMAD3 inh	ATXN2 expr inh
CCc1ccc(NC(=O)C2CCN(S(=O)(=O)c3ccc4c(c3)CC(C)N4C(C)=O)CC2)cc1 (stereo not given)	i	?	i	?	?	13µM
CCOc1cc(/C=C2\CCC/C(=C\c3cc(Cl)c(O)c(OCC)c3)C2=O)cc(Cl)c1O	i	15.8µM	7.94µM	10µM	5.01µM	8.91µM
CCOC(=O)CN1C(=O)Nc2ccc(Br)cc2C1c1ccccc1 (stereo not given)	i	i	i	?	i	i
Cc1cccc(C)c1-n1nnnc1C(c1ccccc1)N1CCN(C/C=C/c2ccccc2)CC1 (stereo not given)	i	i	i	?	?	i
O=C(NCCN1CCOCC1)c1cnn(-c2ncc3c(n2)-c2ccccc2CC3)c1C1CC1	nt	i	nt	nt	nt	nt
O=c1cc(-c2ccccc2Cl)oc2cccc(O)c12	i	i	i	i	i	i
CCc1ccc(CN(Cc2cn[nH]c2-c2ccc(OC)cc2)C(=O)Nc2ccc(C)c(F)c2)cc1	nt	nt	i	?	10µM	nt
CC(=O)c1cc(C(=O)Nc2cc(C)cc(C)c2)c2ccccn12	i	i	i	i	i	i
CCOc1ccc(-c2ccc(/C=C3/C(=N)N4C=CSC4=NC3=O)o2)c([N+](=O)[O-])c1	i	nt	i	i	i	25.1µM
C[C@@H]1C(=O)N(S(=O)(=O)c2ccccc2[N+](=O)[O-])[C@H]1c1ccc(-c2ccccc2)cc1	nt	nt	i	nt	i	nt
Brc1cc2c(cc1C1OCCO1)OCO2	i	i	i	i	i	i
CCN1/C(=C/C(C)=C/c2sc3ccccc3[n+]2CC)Sc2ccccc21	i	5.62µM	i	?	4.47µM	?
CCOc1ccc(CNC(=O)C2CCN(c3nnc(C)c4c(C)n(-c5ccc(C)cc5)nc34)CC2)cc1	i	?	i	i	?	nt
CC(=O)c1cccc(NC(=O)COC(=O)c2ccc(S(C)(=O)=O)c([N+](=O)[O-])c2)c1	i	i	i	i	10µM	i
COc1ccc(CCNC(=O)NCCc2c[nH]c3ccccc23)cc1OC	i	i	i	i	i	i
O=C(Nc1ccccc1)c1nc(S(=O)(=O)Cc2ccccc2F)ncc1Cl	nt	nt	7.1µM	nt	3.2µM	nt
CC(CSC(=O)c1ccccc1)C(=O)N1C[C@@H](Sc2ccccc2)C[C@H]1C(=O)O (stereo not given in full)	i	i	nt	nt	nt	i
Cc1ccc(C(c2ccccc2)c2c(C)[nH]c3ccccc23)s1 (stereo not given)	i	?	i	?	14µM	?
COc1cc2c(Oc3ccc4[nH]c(C)cc4c3F)ncnc2cc1OCCCN1CCCC1	nt	nt	nt	nt	nt	34µM
COc1cccc(-c2nc(SCc3cccc(Br)c3)n3[nH]c(=O)cc3n2)c1	nt	i	i	i	i	i
CC(C)Cc1nn2c(=O)cc(COC(=O)c3ccccc3NC(=O)c3ccccc3)nc2s1	nt	nt	i	i	i	nt
CCc1ccc(NC(=O)C(C)Oc2nnc(-c3cccs3)c(-c3cccs3)n2)cc1 (stereo not given)	i	i	i	10µM	i	i
Cc1ccc(S(=O)(=O)/N=C2\C(=O)c3ccccc3C([O-])=C2n2cc[n+](CCC(C)C)c2)cc1	i	i	7.1µM	i	4µM	?
CCS(=O)(=O)c1ccc(C=NNc2nc3ccccc3o2)cc1	i	i	i	i	i	i
Clc1cccc(Cl)c1CSc1cc2c(nn1)-c1ccccc1CC2	i	i	i	i	i	i
O=C(CN1C2CCCC1CC(NC(=O)c1ccco1)C2)Nc1ccccc1C(F)(F)F (stereo not given)	i	i	i	?	i	i
COc1ccc(CNS(=O)(=O)c2cc(C(=O)Nc3cc(Cl)cc(Cl)c3)ccc2F)cc1	nt	nt	10µM	?	7.08µM	nt
COC(=O)c1cccc(C(=O)N2CCc3c(C(=O)OC)c(OCc4ccccn4)cc(=O)n3CC2)c1	nt	i	nt	nt	nt	nt
